Records with an inconclusive call do not appear. Where a structure was tested more than once in an assay, its records may differ in their call. Calls of active or inactive are those of the source. Unless noted, calls follow the shape of the dose curve; as a rule, active = well fitted curve in the direction sought with a large enough effect in the repeat runs; inconclusive = weak or mixed curves; inactive = no such curve, though single readings can be large; an effect the other way counts as inactive or inconclusive.
How the values were obtained:
[1] = qHTS assay to identify small molecule antagonists of the thyroid receptor (TR) signaling pathway - cell viability counter screen (AID 743064); also: nearly all actives have a fitted effect of over 50% in size
How it was run: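 In-well cytotoxicity read by CellTiter-Fluor (30 min, 37 C) following 23.5 h exposure of GH3 cells bearing a TRE-luciferase sensor. Compounds were added alongside 1 nM (final) T3 to drive TR transactivation.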

[2] = qHTS assay to identify small molecule antagonists of the thyroid receptor (TR) signaling pathway (AID 743065); also: nearly all actives have a fitted effect of over 55% in size
How it was run: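 Antagonism measured as loss of luciferase signal in GH3 cells stably carrying a TRE-luciferase reporter, co-treated with compound and T3 (1 nM final) for 23.5 h at 37 C. Viability was read in the same well by CellTiter-Fluor.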

[3] = system: thyroid hormone receptor (rat, GH3 cells); experiment: qHTS assay to identify small molecule agonists of the thyroid receptor (TR) signaling pathway (AID 743066; calls by dose curve)
[4] = qHTS assay to identify small molecule antagonists of the estrogen receptor alpha (ER-alpha) signaling pathway - cell viability counter screen (AID 743074; calls by dose curve; also: nearly all actives have a fitted effect of over 45% in size)
[5] = qHTS assay to identify small molecule antagonists of the estrogen receptor alpha (ER-alpha) signaling pathway using the BG1 cell line - cell viability counter screen (AID 743081);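 also: compound given together with 17beta-estradiol as the ER stimulus; nearly all actives have a fitted effect of over 45% in size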
Aromatase (Homo sapiens) = Aromatase (Homo sapiens) (UniProt P11511); experiment: qHTS assay to identify aromatase inhibitors (AID 743083); also: nearly all actives have a fitted effect of over 55% in size
[6] = qHTS assay to identify aromatase inhibitors - cell viability counter screen (AID 743084);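 also: cells stimulated with testosterone during compound exposure; nearly all actives have a fitted effect of over 55% in size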
[7] = molecular target: Aryl hydrocarbon receptor (Homo sapiens) (UniProt P35869); experiment: qHTS assay to identify small molecule that activate the aryl hydrocarbon receptor (AhR) signaling pathway (AID 743085);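 also: HG2L7.5c1 human HepG2 liver cells with stably integrated DRE-driven firefly reporter; nearly all actives have a fitted effect of over 15% in size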
How it was run: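 Luminescence (ONE-Glo) from a dioxin-responsive-element luciferase reporter in HG2L7.5c1 HepG2 cells after 24 hr compound exposure at 37C; viability measured by CellTiter-Fluor fluorescence beforehand.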

[8] = qHTS assay to identify small molecule that activate the aryl hydrocarbon receptor (AhR) signaling pathway - cell viability counter screen (AID 743086);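 also: HepG2 liver cells carrying the AhR DRE luciferase reporter; nearly all actives have a fitted effect of over 45% in size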
How it was run: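 Cytotoxicity counter screen: CellTiter-Fluor signal (30 min, 37 C) in 4000 HepG2 cells/well carrying the DRE-luciferase reporter, following 24 h compound exposure at 37 C.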

[9] = molecular target: Peroxisome proliferator-activated receptor gamma (Homo sapiens) (UniProt P37231); experiment: qHTS assay to identify small molecule agonists of the peroxisome proliferator-activated receptor gamma (PPARg) signaling pathway (AID 743094; active = well fitted activation curve with a large enough effect in the signal ratio in the repeat runs, not every such curve was filed as active; the % refers to the signal ratio)
How it was run: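 Cells from the PPARg UAS-bla HEK293H line are plated and incubated 5 h at 37C. Compounds in DMSO are pinned in and left 17 h at 37C. LiveBLAzer B/G substrate is then added for 1 h at room temperature before fluorescence is measured.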

[10] = molecular target: Peroxisome proliferator-activated receptor gamma (Homo sapiens) (UniProt P37231); experiment: qHTS assay to identify small molecule antagonists of the peroxisome proliferator-activated receptor gamma (PPARg) signaling pathway (AID 743191; calls by dose curve; also: nearly all actives have a fitted effect of over 30% in size)
How it was run: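 Beta-lactamase reporter under UAS control in HEK293H PPARg-bla cells; compound treatment 17 h at 37C. Read-out: fluorescence intensity after 1 h room-temperature incubation with LiveBLAzer B/G FRET substrate.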

[11] = qHTS assay to identify small molecule antagonists of the peroxisome proliferator-activated receptor gamma (PPARg) signaling pathway - cell viability counter screen (AID 743194); conditions: Potency: co-treated with 50 nM rosiglitazone unless noted; also: nearly all actives have a fitted effect of over 55% in size
How it was run: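 Viability was measured as CellTiter-Glo luminescence in GeneBLAzer PPARg UAS-bla HEK293H cells. These cells had been exposed 17 h at 37 C to compounds together with rosiglitazone at 50 nM final, with the beta-lactamase readout taken in the same wells.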

[12] = qHTS assay for small molecule activators of the heat shock response signaling pathway - cell viability counter screen (AID 743209); also: nearly all actives have a fitted effect of over 50% in size
How it was run: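 Cytotoxicity counter screen run in parallel with the HSE beta-lactamase reporter, using the same wells. HeLa HSE-bla cells received compound for 5 h at 37 C; ATP-based CellTiter-Glo luminescence was measured after 30 min at room temperature.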

[13] = molecular target: Estrogen receptor (Homo sapiens) (UniProt P03372); experiment: qHTS assay to identify small molecule antagonists of the estrogen receptor alpha (ER-alpha) signaling pathway (AID 743069; active = well fitted curve in the direction sought with a large enough effect in the signal ratio in the repeat runs, not every such curve was filed as active; the % refers to the signal ratio)
How it was run: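 Fluorescence intensity from a beta-lactamase FRET substrate served as the read-out. Cells: HEK293 with stably integrated ER-alpha-UAS-bla reporter. Agonist 17beta-estradiol was co-added with compounds; incubation 18 hr at 37C, substrate 2 hr at room temperature.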

[14] = molecular target: Estrogen receptor (Homo sapiens) (UniProt P03372); experiment: qHTS assay to identify small molecule agonists of the estrogen receptor alpha (ER-alpha) signaling pathway (AID 743075; calls by dose curve)
[15] = molecular target: Estrogen receptor (Homo sapiens) (UniProt P03372); experiment: qHTS assay to identify small molecule agonists of the estrogen receptor alpha (ER-alpha) signaling pathway using the BG1 cell line (AID 743079); conditions: BG1Luc4E2 cells, ERE-luciferase agonist, 22 h; activation: at 70.3 µM (top of the series) unless noted; also: nearly all actives have a fitted effect of over 20% in size; also: potency is read from the fitted curve at half-maximal effect
[16] = qHTS assay to identify small molecule antagonists of the estrogen receptor alpha (ER-alpha) signaling pathway using the BG1 cell line (AID 743080; calls by dose curve;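 also: BG1 cells stimulated with 17beta-estradiol alongside compound; nearly all actives have a fitted effect of over 25% in size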)
How it was run: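 Luminescence from a 4×ERE-luciferase reporter in BG1-Luc-4E2 cells served as read-out. Cells, pre-cultured 5 days in stripped-serum phenol-red-free medium, were exposed to compound with 17beta-estradiol co-stimulation for 21.5 h at 37 C.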

[17] = qHTS assay for small molecule agonists of the antioxidant response element (ARE) signaling pathway - cell viability counter screen (AID 743203; calls by dose curve; also: nearly all actives have a fitted effect of over 55% in size)
How it was run: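 Cytotoxicity was tested in parallel with the ARE reporter screen. ARE-bla HepG2 cells were exposed to compounds for 16 hrs, and viability was taken from CellTiter-Glo luminescence.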

[18] = qHTS assay for small molecule activators of the heat shock response signaling pathway (AID 743210; active = well fitted activation curve with a large enough effect in the signal ratio in the repeat runs, with a control signal flat, not every such curve was filed as active; the % refers to the signal ratio;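 also: HeLa cells with beta-lactamase reporter driven by heat shock elements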)
How it was run: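 Fluorescence from a cleaved B/G FRET substrate (2.5 h, room temp) reports HSE-driven beta-lactamase in HeLa cells treated 5 h at 37 C with DMSO-dissolved compounds.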

[19] = qHTS assay for small molecule agonists of the antioxidant response element (ARE) signaling pathway (AID 743202; active = well fitted activation curve with a large enough effect in the signal ratio in the repeat runs, not every such curve was filed as active; the % refers to the signal ratio)
How it was run: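 Beta-lactamase reporter activity, read as fluorescence intensity, reflects ARE/Nrf2 pathway induction in HepG2 cells after 16 h compound exposure at 37 C; substrate loading was 2 h at room temperature.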

Measured: Potency

Aromatase (Homo sapiens), sequence (P11511 whole entry, looked up): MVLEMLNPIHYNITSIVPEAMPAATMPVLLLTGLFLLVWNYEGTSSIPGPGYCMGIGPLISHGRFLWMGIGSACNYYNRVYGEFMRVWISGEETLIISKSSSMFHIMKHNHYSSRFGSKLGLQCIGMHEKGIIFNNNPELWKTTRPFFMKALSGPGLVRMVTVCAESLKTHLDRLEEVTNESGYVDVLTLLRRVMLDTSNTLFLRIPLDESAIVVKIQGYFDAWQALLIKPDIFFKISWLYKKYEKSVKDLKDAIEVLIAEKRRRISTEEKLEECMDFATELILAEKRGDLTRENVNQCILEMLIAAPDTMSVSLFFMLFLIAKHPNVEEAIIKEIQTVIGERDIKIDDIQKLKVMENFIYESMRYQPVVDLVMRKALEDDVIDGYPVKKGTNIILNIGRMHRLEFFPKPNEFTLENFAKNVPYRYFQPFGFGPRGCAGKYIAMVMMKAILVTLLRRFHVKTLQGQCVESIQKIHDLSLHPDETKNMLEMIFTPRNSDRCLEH
Estrogen receptor (Homo sapiens), sequence (P03372 whole entry, looked up): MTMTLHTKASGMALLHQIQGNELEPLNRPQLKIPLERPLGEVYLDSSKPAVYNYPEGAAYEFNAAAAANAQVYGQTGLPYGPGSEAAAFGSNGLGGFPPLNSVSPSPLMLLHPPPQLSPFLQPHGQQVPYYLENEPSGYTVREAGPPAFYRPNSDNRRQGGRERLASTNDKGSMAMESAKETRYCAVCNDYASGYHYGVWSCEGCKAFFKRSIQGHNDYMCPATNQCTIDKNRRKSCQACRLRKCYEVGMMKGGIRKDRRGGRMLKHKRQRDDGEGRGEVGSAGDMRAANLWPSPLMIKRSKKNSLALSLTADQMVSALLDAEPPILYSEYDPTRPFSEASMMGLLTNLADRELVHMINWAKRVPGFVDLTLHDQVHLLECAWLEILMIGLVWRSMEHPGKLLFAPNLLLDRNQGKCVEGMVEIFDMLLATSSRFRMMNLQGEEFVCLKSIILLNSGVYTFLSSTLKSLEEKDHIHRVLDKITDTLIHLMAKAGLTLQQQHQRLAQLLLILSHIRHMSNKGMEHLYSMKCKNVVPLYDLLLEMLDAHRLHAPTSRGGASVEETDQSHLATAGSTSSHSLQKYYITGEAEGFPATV
Peroxisome proliferator-activated receptor gamma (Homo sapiens), sequence (P37231 whole entry, looked up): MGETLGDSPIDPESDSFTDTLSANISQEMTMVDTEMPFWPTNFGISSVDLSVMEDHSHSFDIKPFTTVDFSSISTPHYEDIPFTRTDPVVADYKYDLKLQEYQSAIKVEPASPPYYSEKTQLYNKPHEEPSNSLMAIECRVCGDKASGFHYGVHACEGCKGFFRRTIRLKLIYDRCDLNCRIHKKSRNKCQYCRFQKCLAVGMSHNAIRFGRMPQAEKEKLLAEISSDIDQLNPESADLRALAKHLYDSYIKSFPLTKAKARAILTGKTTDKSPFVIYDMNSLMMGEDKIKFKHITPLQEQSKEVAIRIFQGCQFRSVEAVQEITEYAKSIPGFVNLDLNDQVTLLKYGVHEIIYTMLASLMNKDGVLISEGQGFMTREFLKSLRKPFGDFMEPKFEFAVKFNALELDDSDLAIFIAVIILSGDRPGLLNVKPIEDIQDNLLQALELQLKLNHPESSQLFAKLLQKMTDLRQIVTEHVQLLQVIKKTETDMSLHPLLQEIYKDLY
Aryl hydrocarbon receptor (Homo sapiens), sequence (P35869 whole entry, looked up): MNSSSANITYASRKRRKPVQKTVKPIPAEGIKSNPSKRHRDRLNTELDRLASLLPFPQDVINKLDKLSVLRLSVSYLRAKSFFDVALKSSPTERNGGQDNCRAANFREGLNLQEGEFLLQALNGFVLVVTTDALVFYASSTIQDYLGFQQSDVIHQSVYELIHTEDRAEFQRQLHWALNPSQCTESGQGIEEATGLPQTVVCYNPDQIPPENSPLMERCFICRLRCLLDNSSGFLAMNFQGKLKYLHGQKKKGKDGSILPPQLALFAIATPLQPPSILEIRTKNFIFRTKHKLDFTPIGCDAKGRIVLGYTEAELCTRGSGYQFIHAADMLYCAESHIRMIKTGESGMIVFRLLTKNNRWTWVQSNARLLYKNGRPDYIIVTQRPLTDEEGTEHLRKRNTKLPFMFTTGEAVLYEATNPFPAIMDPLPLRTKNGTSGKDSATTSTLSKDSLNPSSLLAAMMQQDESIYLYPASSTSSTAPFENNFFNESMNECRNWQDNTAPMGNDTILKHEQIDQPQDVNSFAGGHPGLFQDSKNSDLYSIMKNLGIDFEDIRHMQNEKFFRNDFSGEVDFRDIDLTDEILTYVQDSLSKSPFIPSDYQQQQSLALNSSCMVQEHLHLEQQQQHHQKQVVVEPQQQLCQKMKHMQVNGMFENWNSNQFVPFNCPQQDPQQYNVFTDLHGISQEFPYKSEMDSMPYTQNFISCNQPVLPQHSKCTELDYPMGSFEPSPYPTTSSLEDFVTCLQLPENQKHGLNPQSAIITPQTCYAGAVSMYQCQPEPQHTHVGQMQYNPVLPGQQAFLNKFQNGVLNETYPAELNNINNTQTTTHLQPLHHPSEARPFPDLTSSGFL

CCCOC(=O)NCCCN(C)C
inactive: [1] | [2] | [3] | [4] | [5] | Aromatase (Homo sapiens) | [6] | [7] | [8] | [9] | [10] | [11] | [12]

Cc1ccccc1C=O
inactive: [1] | [2] | [3] | [13] | [4] | [14] | [15] | [16] | [5] | Aromatase (Homo sapiens) | [6] | [7] | [8] | [9] | [10] | [11] | [17] | [12] | [18]

COc1c2ccoc2cc2oc(=O)ccc12
inactive: [1] | [2] | [3] | [4] | [14] | [15] | [16] | [5] | Aromatase (Homo sapiens) | [6] | [8] | [9] | [10] | [11] | [19] | [17] | [12] | [18]

O=[N+]([O-])c1cc(C(F)(F)F)ccc1Cl
inactive: [1] | [2] | [3] | [4] | [5] | Aromatase (Homo sapiens) | [6] | [8] | [9] | [10] | [11] | [17] | [12] | [18]

OCC(O)CS (stereo not given)
11.9 µM (active) and inactive: [15]
inactive: [1] | [2] | [3] | [13] | [4] | [14] | [16] | [5] | Aromatase (Homo sapiens) | [6] | [7] | [8] | [9] | [10] | [11] | [17] | [12] | [18]

COc1ccccc1[N+](=O)[O-]
inactive: [1] | [2] | [3] | [4] | [5] | Aromatase (Homo sapiens) | [6] | [8] | [11] | [19] | [17] | [12] | [18]

Cc1ccccc1Cl
inactive: [1] | [2] | [3] | [13] | [4] | [14] | [15] | [16] | [5] | Aromatase (Homo sapiens) | [6] | [7] | [8] | [9] | [10] | [11] | [12] | [18]

Cc1ccc(C(C)C)cc1
inactive: [1] | [3] | [13] | [4] | [14] | [15] | [16] | [5] | Aromatase (Homo sapiens) | [6] | [7] | [8] | [9] | [10] | [12] | [18]

From PubChem BioAssay (Tox21)
